# Screening data: PubChem, National Center for Advancing Translational Sciences (NCATS)
# Abeta rescue – A-beta toxicity reversal in yeast | yeast expressing A-beta42, growth rescue, OD600, 48 h; response scale: 0% DMSO, 100% iron-clioquinol control | Potency, µM (highest dose often 46.1 µM), most hits filed as activators | 410,000 compounds, 0.063% hits; also: nearly all actives have a fitted effect of over 55% in size
#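 Yeast A-beta toxicity model in growth medium with pinned compounds, 48 h at 30 C; growth read as absorbance at 600 nm. Normalized to FeCl3/clioquinol equimolar mix (positive) and DMSO (negative).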
# FUS suppressor – suppressors of FUS proteinopathy in yeast; S. cerevisiae FUS-expressing, growth rescue, OD600, 24 h; Potency, µM (top dose mostly 76.6 µM), usual class: activators; 390,000 compounds, 0.24% hits; AID 1347120;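 also: plate controls were DMSO vehicle for no effect and reference control for full effect; nearly all actives have a fitted effect of over 55% in size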
#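 Yeast FUS proteinopathy model; galactose-induced FUS (2%), starting OD 0.005. Cpds in dilution series, 24hr, 30C, 99% humidity. Abs 600 nm growth. Pos ctrl CP55940 (top 92uM final); neg ctrl DMSO.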
# TDP43 rescue – TDP-43 toxicity inhibition in yeast. TDP-43 expressing yeast growth rescue, BacTiter-Glo, 24 h. Potency, µM (highest dose often 46.1 µM), for the others: at the highest dose growth rescue (activation), most hits filed as activators. 410,000 compounds, 1.8% hits. AID 652104; also: % of control where 0% means no effect; nearly all actives have a fitted effect of over 50% in size
#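 Yeast cells expressing TDP-43 under galactose induction are exposed to compounds for 24 hr at 30 deg C. BacTiter-Glo luminescence measures growth, so protective compounds score as activators.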
# aSyn rescue – alpha-synuclein toxicity inhibition in yeast. Yeast expressing alpha-synuclein, growth rescue, BacTiter-Glo, 24 h. Potency, µM (highest dose often 46.1 µM), for the others: at the highest dose growth rescue (activation), hits mostly activators. 370,000 compounds, 0.14% hits. AID 652106; also: % of control where 0% means no effect; nearly all actives have a fitted effect of over 65% in size
#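 Galactose-induced alpha-syn yeast (OD600=0.02, raffinose-pregrown) + pinned cpd, 24 hr, 30 deg C; growth by BacTiter-Glo luminescence. Growth restoration scores as activation.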
# Mito fusion yeast – inhibitors of mitochondrial division or activators of mitochondrial fusion; 320,000 compounds, 0.23% hits; Potency, µM (series often up to 46.1 µM), inactives show at the highest dose growth rescue (activation), hits mostly activators; S. cerevisiae fusion-defective mutant growth rescue, CellTiterGlo 48 h; also: % of control where 0% means no effect; nearly all actives have a fitted effect of over 45% in size
#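 Growth-rescue viability read-out: after 48 h at the non-permissive 37C in glycerol/ethanol YPEG, yeast mitochondrial fusion mutants are measured by CellTiterGlo luminescence; compounds (23 nl pinned per well) restoring growth score as division inhibitors or fusion activators.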
# * hit, by the source's call; i = inactive; ? = inconclusive; / = no result given; [ ] = another dose, or the depositor's remark. In the library only some 2.2% were active in any assay of this set; here they are far more common. Calls follow the shape of the dose curve; as a rule, active = well fitted curve in the direction sought with a large enough effect; inconclusive = small, poorly fitted or top-dose-only effect, or another doubt; inactive = no such curve, though single readings can be large; an effect the other way counts as inactive or inconclusive. Potency is read from the fitted curve at half-maximal effect.
SMILES,Abeta rescue,FUS suppressor,TDP43 rescue,aSyn rescue,Mito fusion yeast
CCCc1nc(SCC(=O)N2CCCc3ccccc32)c2c(=O)n(C)c(=O)n(C)c2n1,i,i,35µM*,13%,?
N/C(=N\OC(=O)c1ccc(Cl)cc1)c1ccccn1,i,i,10µM*,-32%,4%
COc1ccccc1C(C(=O)NCc1ccccc1)N(C(=O)c1csnn1)C1CC1 (stereo not drawn),i,i,3%,-1%,5%
Cc1cccc(CC(=O)NC2CC(=O)N(c3ccccc3)C2)c1 (stereo not drawn),i,i,0%,/,/
CCOc1ccc(S(=O)(=O)Nc2cccc(-c3ccc(OCC)nn3)c2)cc1,i,i,35µM*,/,/
CNS(=O)(=O)c1cccc(C(=O)OCc2csc(-c3ccccc3)n2)c1,i,/,16µM*,0%,25%
Cc1ccc(Nc2nc(Nc3ccc(Cl)cc3)nc(N3CCOCC3)n2)cc1,/,/,/,1%,/
Cc1ccc(Cl)cc1-n1ncc2c(NCc3ccc(F)cc3)ncnc21,i,i,20µM*,/,/
Cc1cc2n(n1)CCC(=O)N2Cc1ccc(C(=O)Nc2ccc(F)cc2F)cc1,i,i,-6%,/,/
CC(=O)N1CCN(c2ncnc3sc(-c4ccccc4)cc23)CC1,i,i,16%,-3%,4%
Cc1cc(=O)n(CC=C(Cl)Cl)c2ccccc12,i,?,13µM*,8%,2%
O=C1NC2(CCCCCC2)N=C1c1ccc(F)cc1,i,i,16µM*,-8%,-5%
CN(Cc1ccccc1)c1ccc(-c2nc(-c3ccco3)no2)cc1[N+](=O)[O-],i,i,4%,/,/
CC1c2cc3c(cc2CCN1C(=O)c1cccc(Cl)c1)OCCCO3 (stereo not drawn),i,i,13µM*,0%,3%
S=C1SCN(Cc2cccnc2)CN1Cc1ccccc1,i,i,25µM*,-10%,7%
O=S(=O)(/N=C(/NS(=O)(=O)c1ccccc1)c1ccccc1)c1ccccc1,i,i,11%,2%,-5%
COc1ccc(S[C@]2(C(=O)N(C)C)CC(=O)N(C(=O)C3CC3)[C@@H]2c2ccc(OC)cc2)cc1,/,i,/,/,/
Cc1ccc([C@@H]2CC=C(C(=O)O)[C@H](c3cccc(F)c3)N2S(=O)(=O)c2ccccc2C)cc1,i,i,17%,-6%,/
CCCCCCSc1ccc(-c2nc3ccc(C)cn3c2NCCCC)cc1OC,i,16µM*,-93%,-63%,/
Cc1ccc(CS(=O)(=O)c2ncc(Cl)c(C(=O)Nc3nc4ccc(C)cc4s3)n2)cc1,i,i,?,/,/
CC1CCCC(C)N1C(=O)CSc1nnc(C2CCCCC2)o1 (stereo not drawn),i,i,-9%,-3%,6.3µM*
COC(=O)c1ccc2c(c1O)C(=O)c1ccccc1C2=O,i,i,7.9µM*,2%,-10%
COc1cccc(-n2c(=O)c3sc4ccccc4c3n(CC(=O)Nc3ccc(F)cc3F)c2=O)c1,i,i,4%,/,/
COc1ccc(NC(=O)C2=C(C)C(=O)OC23CCC(C)CC3)c(OC)c1 (stereo not drawn),i,i,20µM*,3%,-7%
Cc1cccc(CSc2nc(N)c(C#N)c(-c3cccs3)c2C#N)c1,i,i,?,/,13µM*
SMILES,Abeta rescue,FUS suppressor,TDP43 rescue,aSyn rescue,Mito fusion yeast
ClC(Cl)(Cl)c1nc2ccccc2n2nncc12,i,i,-3%,-21%,13µM*
c1nc(N2CCC3(CC2)OCCO3)c2c3c(sc2n1)CCCC3,i,i,22µM*,6%,2%
CN=c1scc(-c2cccs2)n1/N=C/c1ccc(O)c(O)c1O,i,32µM*,-10%[0.397 µM],-43%,6%
Cc1cccc(Nc2nc(-c3ccccc3)nc3ccccc23)c1,i,i,25µM*,/,/
C=C1CC2(CC(c3ccccc3)OC(c3ccccc3)C2)OC1=O (stereo not drawn),i,/,10µM*,6%,/
Cc1ccc2c(CC(=O)NNC(=O)c3ccccc3O)coc2c1,i,35µM*,0%,-4%,0%
COC(=O)c1cnn(-c2nc(OC)cc(OC)n2)c1C,i,/,5%,8%,1%
COc1ccc(-n2ncc3c(NC(C)C)ncnc32)cc1,i,i,?,-1%,9%
O=C(CSc1nc2ccc(Nc3nc(N4CCCC4)nc(N4CCCC4)n3)cc2s1)NCc1ccco1,i,i,20µM*,-1%,-2%
COc1ccc(/C(N)=N/OC(=O)c2cccc([N+](=O)[O-])c2)cc1,i,i,-9%,-21%,0%
Cc1cccc(N=C2NN=C(c3ccc4c(c3)OCCO4)CS2)c1,i,?,-5%,3%,-4%
COc1ccc(S(=O)(=O)NCc2cccn2Cc2cccc(C)c2)cc1OC,i,i,35µM*,/,/
CCOc1cc(C)c(S(=O)(=O)N2CCCCC2)cc1C,?,i,?,16µM*,?
CNc1cccc(-c2cc(OC)c(OC)c(OC)c2)n1,i,i,9%,-3%,/
Cc1cc(C)c(C#N)c(SCC(=O)c2cccs2)n1,i,i,2.8µM*,12%,11%
COc1ccc(C(=O)Nc2nc3n(n2)C(c2ccc(F)cc2)C=C(c2ccc(Cl)cc2)N3)cc1 (stereo not drawn),i,?,0%[9.22 µM],/,/
COc1ccccc1/C=N/NC(=O)c1ccccc1Cl,i,i,-9%,-2%,0%
O=C(N/N=C\c1ccc([N+](=O)[O-])s1)C1COc2ccccc2O1 (stereo not drawn),i,i,3.5µM*,7%,-23%
CS/C(N)=N/C(=S)Nc1cccc(Cl)c1,13µM*,i,?,4%,2%
COc1ccc(Br)cc1CN(C)C(=O)CNC(=O)c1ccc2ccccc2c1,i,i,22µM*,-6%,-9%
N/C(=N\OC(=O)c1cnn(-c2ccccc2)c1C(F)(F)F)c1cc(C(F)(F)F)cc(C(F)(F)F)c1,i,i,-9%,0%,1%
CCSc1nnc(NC(=O)CCn2c(=O)oc3ccccc32)s1,i,i,-4%,-7%,2%
COc1ccc(N2CC(NC(=O)c3cc4ccccc4o3)CC2=O)cc1OC (stereo not drawn),i,i,12%,/,/
CCOc1ccc2ncc(S(=O)(=O)c3ccccc3)c(N3CCN(c4ccccc4)CC3)c2c1,i,i,19%,-4%,/
CN(Cc1ccccc1)C(=O)c1ccc2c(c1)N(Cc1ccccc1F)C(=O)c1ccccc1S2(=O)=O,i,32µM*,1%,/,/
Fc1ccc2[nH]c(-c3cccs3)cc2c1,?,i,20µM*,/,/
C[C@@]12C(=O)Nc3ccc(Br)cc3C(=O)N1[C@H]1c3cc(Br)ccc3OC[C@@H]1[C@@H]2c1ccccc1,i,i,-19%,2%,13%
CC(C)(C)OC(=O)N1CCC(N[C@@H](Cc2c[nH]c3ccccc23)C(=O)NCCc2c[nH]c3ccccc23)(C(=O)NC2CCCCC2)CC1,/,20µM*,/,/,/
